Results as given in PubChem BioAssay (NCI).
This is part of a sample that, as a whole, favours compounds with a hit. Of some 83,000 tested, about 20% had one in any assay.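 The test compound was applied at a single concentration to cells in 96-well plates for 48 hours, and percent growth was recorded.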 The source made the active and inactive calls. Rule for the calls: active = growth percent below 10; inactive = the rest.

Columns and labels:
Assay in all cases: NCI-60 one-dose screen, 48 h (100 = growth as untreated, 0 = no growth, -100 = all killed)
Details in all cases: 10 µM unless noted
[1] = system: SR leukemia
[2] = system: OVCAR-8 ovarian
[3] = system: OVCAR-5 ovarian
[4] = system: OVCAR-4 ovarian
[5] = system: SK-OV-3 ovarian
[6] = system: OVCAR-3 ovarian
[7] = system: HS 578T breast
[8] = system: NCI/ADR-RES ovarian
[9] = system: IGROV1 ovarian

Measured: growth

CC(=O)c1nc2ccccc2n1CC(=O)c1cccc(Cl)c1
inactive: [2] 10.1% | [3] 47.5% | [4] 22.9% | [5] 17.5% | [7] 19% | [8] 13.9%
active: [1] -12.6% | [6] -31.3%

CCOC(=O)c1sc2nc(-c3cccc(O)c3)nc(N3CCOCC3)c2c1C
inactive: [1] 65% | [2] 61.8% | [3] 88.3% | [4] 51.3% | [5] 51.1% | [9] 16.9% | [6] 60.5% | [7] 15.5% | [8] 59.6%

C#CC(F)(F)[C@]1(O)CC[C@H]2[C@@H]3CCC4=CC(=O)CCC4=C3[C@@H](c3ccc(C(C)=O)cc3)C[C@@]21C
inactive: [2] 90% | [3] 84.4% | [4] 76.2% | [5] 52.8% | [7] 76.5% | [8] 82.7%
active: [1] 7.36% | [9] -34.3% | [6] 9.4%

CCN(CC)CCCCNc1c2ccc(Cl)cc2nc2ccc(OC)cc12
active: [1] -19% | [2] 5.44% | [3] -12.2% | [4] -50.2% | [5] 7.93% | [9] 3.67% | [6] -25.8% | [7] -23.2% | [8] 4.68%

C(=C\c1nccc2c1[nH]c1ccccc12)/c1ccccc1
inactive: [1] 82.7% | [2] 26.1% | [3] 62.9% | [4] 14.9% | [5] 24.7% | [7] 29.2% | [8] 15.5%
active: [9] -15.9% | [6] -13.3%

CCOC(=O)c1c(CN2CCN(C)CC2)nc2ccc(Cl)cc2c1-c1ccccc1
inactive: [2] 84% | [3] 69% | [4] 79.4% | [5] 90.7% | [9] 50.1% | [6] 76.8% | [7] 61% | [8] 68.7%
active: [1] -2.55%

CC(=O)Nc1ccc(-n2c(O)c(/C=N/NC(=O)Cc3ccccc3Nc3c(Cl)cccc3Cl)sc2=S)cc1
inactive: [1] 72.9% | [2] 91.7% | [3] 114% | [4] 105% | [5] 111% | [9] 96.7% | [6] 116% | [7] 92.5% | [8] 101%

COc1ccc2c(c1)CC/C(=C\c1cncc(Br)c1)C2=O
inactive: [1] 33.5% | [2] 90% | [3] 86.8% | [4] 86.5% | [5] 99.7% | [9] 94.8% | [6] 95.9% | [7] 116% | [8] 83.1%

CCOC(=O)c1cc(C(=O)c2ccc(O)c(O)c2)n2ccc(-c3ccn4c(C(=O)c5ccc(O)c(O)c5)cc(C(=O)OCC)c4c3)cc12
inactive: [1] 62.3% | [2] 91.4% | [3] 121% | [4] 86.5% | [5] 100% | [9] 87.4% | [6] 101% | [7] 85.8% | [8] 102%

c1ccc(Cn2cc(-c3nc4ccccc4s3)c3cccnc32)cc1
inactive: [1] 112% | [2] 106% | [3] 103% | [4] 90.9% | [5] 96.1% | [9] 94.3% | [6] 95.6% | [7] 110% | [8] 98.6%

N#Cc1cnn(-c2nc3c(Cl)cccc3s2)c1N
active: [4] -4.16%
inactive: [1] 89.9% | [2] 80.8% | [3] 108% | [5] 78.1% | [9] 84% | [6] 98.1% | [7] 84.2% | [8] 82%

NC(CSC(c1ccccc1)(c1ccccc1)c1ccc(Cl)cc1)C(=O)O (stereo unspecified)
inactive: [3] 12.2% | [4] 63.2% | [5] 17.2%
active: [1] -24.5% | [2] -15.9% | [6] -41.4% | [7] -36.2% | [8] -20.5%

COc1ccc(S(=O)(=O)N2CC3(COC3)C2)cc1NC(=O)c1[nH]c(C)c2c1CCCCC2=O
inactive: [1] 51.3% | [2] 54.2% | [3] 61.1% | [4] 56.6% | [5] 39.8% | [9] 44% | [6] 54.4% | [7] 26.7% | [8] 91.1%

CCOC(=O)c1sc(Nc2ccc(Cl)cc2)nc1C
inactive: [1] 11% | [2] 19.8% | [3] 51.6% | [4] 18.2% | [5] 20.3% | [9] 19.3% | [6] 27.4% | [7] 10.1% | [8] 17.5%

Cc1ccc(NC(=O)C2CCC(CN3CCN(C)CC3)CC2)cc1Nc1nccc(-c2cccnc2)n1 (stereo unspecified)
inactive: [1] 90.9% | [2] 111% | [3] 92% | [4] 108% | [5] 110% | [9] 110% | [6] 103% | [7] 85.1% | [8] 97.5%

OC(COc1cccc2ccccc12)CN1CCN(c2ccccc2Cl)CC1 (stereo unspecified)
inactive: [1] 78.3% | [2] 98.4% | [3] 85.3% | [4] 92.7% | [5] 89.2% | [9] 117% | [6] 101% | [7] 107% | [8] 89.4%

CCOc1ccc(C(C)=O)cc1NC(=O)c1cccc(-c2nnn(CC)n2)c1
active: [6] 7.08%
inactive: [1] 10.2% | [2] 34.2% | [3] 66.5% | [4] 48% | [5] 23.8% | [9] 52.3% | [7] 25.4% | [8] 25.2%

Cc1ccc(C(SCC(N)C(=O)O)(c2ccccc2)c2ccc(C)cc2)cc1 (stereo unspecified)
active: [1] -29.8% | [2] -32.5% | [3] 6.69% | [9] -32% | [6] -48% | [7] -45.6% | [8] 7.01%
inactive: [4] 61.5% | [5] 28.6%

CC1=C[C@H]2c3c(c(O)c(O)c4oc(-c5ccccc5)cc(=O)c34)[C@H](c3cc(O)c(O)c4oc(-c5ccccc5)cc(=O)c34)[C@H]2C(C)(C)C1
active: [1] 0.0772% | [2] 8.73% | [5] -3.99% | [9] -31.1% | [6] 7.79% | [7] 5.98%
inactive: [3] 20% | [4] 10.4% | [8] 17.5%

c1ccc2[nH]c(-c3ccc(Nc4nc(N5CCCC5)nc5[nH]ncc45)cc3)nc2c1
inactive: [3] 17.9% | [4] 10.7% | [5] 22.2%
active: [1] -31.1% | [2] -55.1% | [9] 4.03% | [6] -53.1% | [7] -34% | [8] 1.12%

O=C1/C(=C/c2ccc3c(c2)OCO3)SC(=S)N1CCc1ccc(O)cc1
inactive: [1] 101% | [2] 101% | [3] 111% | [5] 104% | [9] 75.9% | [6] 101% | [7] 96.7% | [8] 97.4%

O=C(CCN1C(=O)/C(=C/c2ccc(Cl)cc2)SC1=S)NCCCN1CCOCC1
inactive: [1] 102% | [2] 92.4% | [3] 103% | [4] 102% | [5] 88.2% | [9] 110% | [6] 105% | [7] 90.9% | [8] 98.9%

CC/C=C\C[C@H]1C/C=C2/C(=O)C=C[C@H]2C/C=C\CCCC(=O)O1
inactive: [3] 87.8% | [4] 29.5% | [5] 37.3% | [9] 12.4% | [7] 54.2% | [8] 22.4%
active: [1] 4.6% | [2] 0.796% | [6] 6.53%

Oc1ccc(N=Cc2ccccc2O)cc1
inactive: [1] 83.7% | [2] 83.6% | [3] 87.3% | [4] 89.3% | [5] 98.5% | [9] 90.2% | [6] 90.6% | [7] 112% | [8] 98.2%

CC(C)C[C@@H](NC(=O)[C@@H](Cc1ccccc1)NC(=O)c1cnccn1)B1Oc2ccc(C[C@H](NC(=O)[C@H](Cc3ccc4c(c3)OB([C@@H](CC(C)C)NC(=O)[C@@H](Cc3ccccc3)NC(=O)c3cnccn3)O4)NC(=O)[C@@H](N)CC3CCC4OB([C@@H](CC(C)C)NC(=O)[C@@H](CC5CCCCC5)NC(=O)C5CNCCN5)OC4C3)C(=O)NCCCC[C@@H]3NC(=O)[C@@H](Cc4ccccc4)NC(=O)[C@H](CC(=O)O)NC(=O)CNC(=O)[C@H](CCCNC(=N)N)NC3=O)cc2O1 (stereo partly specified)
active: [1] 1.49% | [2] -45.3% | [3] -31% | [4] -26.7% | [5] -30% | [9] -8.65% | [6] -49.3% | [7] 5.06% | [8] -8.71%

COc1ccc(C(=S)N2CCN(c3cccc(Cl)c3)CC2)cc1
inactive: [1] 90.6% | [2] 100% | [3] 98.5% | [4] 99.1% | [5] 107% | [9] 104% | [6] 112% | [7] 118% | [8] 104%
